This is a sample that favours compounds with a hit; in the whole collection about 7.9% have one here.
FMDV inh – blocks foot and mouth disease virus; FMDV antiviral cell-based qHTS; Potency, µM (titrated, usually from 57.9 µM), actives largely listed as inhibitors; actives 1.2% (n = 410,000); AID 1159524; calls by dose curve; tested in HEK293T cells; also: read-out not given here; nearly all actives have a fitted effect of over 45% in size
MARV entry inh – blocks Marburg virus binding to or entry into cells; Potency, µM (doses to about 37.8 µM), actives largely listed as inhibitors; Marburg virus pseudotyped entry inhibition, cell reporter; actives 1.8% (n = 300,000); calls by dose curve; tested in HEK293 cells
LASV entry inh – inhibitors of Lassa virus binding or cell entry | AID 540256 | Potency, µM (doses to about 37.9 µM), hits mostly inhibitors | Lassa virus pseudotype entry inhibition, cell reporter | actives 1.2% (n = 300,000); calls by dose curve; tested in HEK293 cells; also: nearly all actives have a fitted effect of over 50% in size
HCMV antiviral – inhibitors of human cytomegalovirus. HFF cells, HCMV-luciferase reporter, 72 h; active compounds read low. activity change, negative = inhibition, % at 57.5 µM. actives 4.5% (n = 410,000); in the data active = activity change below about -60%; inconclusive = no clear call, values can overlap the other calls; inactive = above about -39%
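Two-dose cell screen: HFF monolayers treated with compounds and infected with luciferase-expressing HCMV at 1 PFU/cell, 72 h at 37C, then lysed for luciferase measurement.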
HCV inh – blocks hepatitis C virus | Huh7.5.1 HCVcc-Cre infection, luciferase reporter, 44 h | Potency, µM (doses to about 41.8 µM), actives largely listed as inhibitors | actives 3.4% (n = 340,000) | AID 651820; active = well fitted inhibition curve with a large enough effect; inconclusive = small, poorly fitted or top-dose-only effect, or another doubt; inactive = no such curve, though single readings can be large or run the other way
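After 44 h co-culture of compound, cells and HCVcc-Cre (~0.5 moi), substrate is added for 15 min at room temperature and luciferase measured over 15 sec. Cells were seeded at 1,000/well and pre-cultured 4 h.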
Of the large screens only hits and unclear results are named; the others gave an inactive call.

CCC(Nc1ccc(-c2nc(-c3ccccn3)no2)cc1[N+](=O)[O-])c1ccccc1 (stereo not given)	none (no result: HCV inh)
Cn1cc(S(=O)(=O)c2ccccc2)c(=O)c2cc(F)c(N3CCCCCC3)cc21	none (no result: MARV entry inh, HCV inh)
Cc1nc(C(=O)N(Cc2cc3ccc(F)cc3nc2N2CCC(O)CC2)CC2CCCO2)cs1 (stereo not given)	none (no result: MARV entry inh, LASV entry inh, HCMV antiviral, HCV inh)
CCOCCCn1c(=N)c(C(=O)NC2CCCC2)cc2c(=O)n3cccc(C)c3nc21	LASV entry inh inconclusive (no result: HCV inh)
CCN(CC)CCCNC(=O)C1CCN(S(C)(=O)=O)CC1	LASV entry inh inconclusive (no result: MARV entry inh, HCV inh)
CN(C)C(=O)CCc1ccc2c3c([nH]c2c1)[C@]1(CCC2CCCC2)[C@@H](C(=O)N2CCOCC2)C[C@H](CC(=O)NCC24CC5CC(CC(C5)C2)C4)C(=O)N1CC3	FMDV inh inconclusive (no result: MARV entry inh, LASV entry inh)
CC(=O)N1CCC[C@H]1C(=O)N1CCc2c(cnc(C)c2CNC(=O)/C=C/c2cccs2)C1	none (no result: MARV entry inh, LASV entry inh, HCMV antiviral, HCV inh)
COc1cccc(-c2nn(C)c3sc(C(=O)NCc4ccccn4)cc23)c1	MARV entry inh inconclusive, HCV inh 10µM
COC(=O)c1ccc2c(=O)n(CCO)c(=S)[nH]c2c1	none
CCn1nc(NC(=O)c2ccccc2)c2cc3cccc(C)c3nc21	MARV entry inh inconclusive, LASV entry inh inconclusive, HCV inh 25.1µM
CCn1ncc(C2=NOC(C(=O)Nc3cnn(C45CC6CC(CC(C6)C4)C5)c3)C2)c1C (stereo not given)	FMDV inh inconclusive, LASV entry inh inconclusive, HCMV antiviral -82.8
CC(=O)N1CCN(Cc2nc3cc([N+](=O)[O-])ccc3n2C)CC1	none (no result: MARV entry inh, LASV entry inh)
O=C(c1ccc(Cl)cc1)C1CCCN(Cc2cccc3ncccc23)C1 (stereo not given)	FMDV inh inconclusive, HCV inh 7.9µM (no result: MARV entry inh, LASV entry inh)
CCOc1ccc(C2c3[nH]c4ccccc4c3CCN2C(=O)Cc2cccc(OCC)c2OCC)cc1 (stereo not given)	LASV entry inh inconclusive (no result: MARV entry inh, HCV inh)
CCOC(=O)c1cccc(NC(=O)C2=C(C)C(=O)OC23CCCCC3)c1	none (no result: HCV inh)
COc1ccc(N(C(=O)c2ccco2)C(C(=O)NC2CCCC2)c2cccs2)cc1 (stereo not given)	MARV entry inh inconclusive, LASV entry inh inconclusive, HCMV antiviral -69
O=C(COc1ccccc1)Nc1ccccc1C(=O)OCc1cc(=O)n2nc(C3CC3)sc2n1	none (no result: MARV entry inh, HCV inh)
COC(=O)c1ccc2c(=O)n(CCCCCC(=O)N3CCN(c4ccccc4)CC3)c(=O)[nH]c2c1	FMDV inh 11µM, MARV entry inh inconclusive, LASV entry inh inconclusive, HCV inh 10µM
CC(=O)N1CCC2(CC1)OC(=O)C(C)=C2C(=O)NCc1cccc(Cl)c1	none (no result: MARV entry inh, HCV inh)
C#CC[C@@]1(C(=O)OC)C=C[C@@H](C)[C@H](c2ccccc2Br)N1C(=O)C(F)(F)F	none (no result: FMDV inh, LASV entry inh, HCMV antiviral, HCV inh)
CCn1c(=O)c2sccc2n2c(CCC(=O)Nc3ccc(OC)cc3OC)nnc12	none (no result: HCV inh)
Cc1cc(OCC(=O)Nc2cccc(S(=O)(=O)N3CCCC3)c2)ccc1Cl	MARV entry inh 5µM, LASV entry inh inconclusive, HCV inh inconclusive
Cc1ccc(Cl)cc1N1CCN(C(=O)Cc2c(C(=O)O)c(C)cn2C)CC1	none (no result: MARV entry inh, HCV inh)
Fc1ccc(NC(=S)Nc2cccc3ccccc23)cc1F	HCMV antiviral -71.3, HCV inh inconclusive (no result: MARV entry inh, LASV entry inh)
CCCc1cc(NCc2ccccn2)n2c(nc3ccccc32)c1C#N	HCV inh 12.6µM
COc1ccc(/C=C/C(=O)Nc2ccc3nc(N4CCC(C)CC4)cc(C)c3c2)cc1OC	MARV entry inh 10µM, LASV entry inh inconclusive, HCMV antiviral -88 (no result: HCV inh)
COc1cccc(C(=O)Nc2ccc3ccccc3c2)c1	MARV entry inh inconclusive, LASV entry inh inconclusive, HCV inh inconclusive
CN1C(=O)C[C@@H](N2CCN(c3ccc(Cl)c(Cl)c3)CC2)C1=O	none (no result: FMDV inh, LASV entry inh, HCMV antiviral, HCV inh)
O=C1NN(c2ccc(F)c(Cl)c2)C(=O)/C1=C\c1cccc(OC(=O)c2cccs2)c1	FMDV inh 28µM
CCOC(=O)c1cc2[nH]c3ccccc3c2[n+](-c2ccc([N+](=O)[O-])cc2)c1N	FMDV inh inconclusive, MARV entry inh inconclusive, HCMV antiviral -91
CCOc1ccccc1C(=O)Nc1cccc(-c2ccc3nncn3n2)c1	MARV entry inh 7.08µM, LASV entry inh inconclusive, HCMV antiviral inconclusive, HCV inh inconclusive
O=Nc1c(O)c2ccccc2c2ccccc12	FMDV inh 11µM, HCMV antiviral -98, HCV inh inconclusive (no result: MARV entry inh, LASV entry inh)
COc1cc(SC)ccc1C(=O)OCC(=O)N1CC(=O)Nc2ccccc21	HCV inh 10µM
O=C(O)CSc1nnc(NC(=O)c2ccc3c(c2)OCO3)s1	FMDV inh inconclusive, MARV entry inh inconclusive, LASV entry inh 8.91µM
COc1cccc(NC(=S)NC(=O)/C=C/c2ccc(F)cc2)c1	none (no result: MARV entry inh, LASV entry inh)
